Source: the supplement of paper PMC10849652
The full data set covers some 7,900 targets. This sample favours those with a hit. About 0.6% of all pairs of compound and target were hits.

Legend:
Experiment in all cases: log2 fold change, soluble protein after heating vs DMSO (PISA); higher = thermal stabilisation; K562 cells, 10 uM, 30 min; active = over 0.2 and 3.5 SD of the protein, either way, in both replicates (recomputed)
[1] = compound: C#Cc1cccc(Nc2ncnc3cc(OCCOC)c(OCCOC)cc23)c1 [erlotinib]
How it was run: (§1)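 K562 cells at 2×10^6 cells/mL were treated for 30 min with 10 μM compound, and aliquots were heated for 3 min over 48°C-58°C before pooling. Extraction used PBS with 0.5% NP-40 at 4°C, and soluble protein was the supernatant after 21,000xg for 90 min, measured by TMTpro 16plex LC-MS/MS with channel sums equalised. Thermal stability values, relative to control samples and from duplicates, are log2 fold changes.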

[2] = compound: C/C(=N\NC(=O)C1=CC(=CC=C1)S(=O)(=O)N2CCOCC2)/C3=C(C=CC(=C3)Cl)O
How it was run: as §1

[3] = compound: C1=CC(=C(C=C1Cl)C2=NC3=NC=CN=C3C(=N2)NC4=CC=NC=C4)F
How it was run: as §1

[4] = compound: C1=CC(=CC=C1C2=NC3=C(N2)C=C(C=C3)C(=O)N)OC4=CC=C(C=C4)Cl
How it was run: as §1

[5] = compound: C1=CC2=C(C=CC(=C2)/C=C\3/C(=O)NC(=NCC4=CC=CS4)S3)N=C1
How it was run: as §1

[6] = compound: C1=CC2=NC=CN=C2C=C1/C=C/3\C(=O)NC(=O)S3
How it was run: as §1

[7] = compound: C1=CC=C(C=C1)C2=NC(=C(N2)C3=CC=NC=C3)C4=CC(=C(C=C4)Cl)O
How it was run: as §1

[8] = compound: C1=CC=C2C(=C1)C3=NNC4=CC=CC(=C43)C2=O
How it was run: as §1

[9] = compound: C1CCN(C1)C(=O)NC2=CC=CC(=C2)NC3=NC=C(C(=N3)NCCC4=CN=CN4)Br
How it was run: as §1

[10] = compound: C1CN(CCC1(CC2=CC=C(C=C2)Cl)N)C3=NC=NC4=C3C=CN4
How it was run: as §1

[11] = compound: C1COCCN1CCN2C3=CC=CC=C3N=C2NC(=O)C4=CC(=CC=C4)[N+](=O)[O-] [IRAK-1-4 Inhibitor I]
How it was run: as §1

[12] = compound: C=CC(=O)N1CCC[C@@H](n2nc(-c3ccc(Oc4ccccc4)cc3)c3c(N)ncnc32)C1 [ibrutinib]
How it was run: as §1

[13] = compound: CC(=O)c1cnc2ccc(-c3cc(Cl)c(O)c(Cl)c3)nc2c1N[C@H]1CC[C@H](CN(C)C)CC1
How it was run: as §1

[14] = compound: CC(C)(C)Cn1c(N)nc2ccc(-c3[nH]c(C(C)(C)C)nc3-c3ccc(F)cc3)nc21 [ralimetinib]
How it was run: as §1

[15] = compound: CC(C)(O)CC(=O)NCCn1ccc2ncnc(Nc3ccc(Oc4cccc(C(F)(F)F)c4)c(Cl)c3)c21
How it was run: as §1

[16] = compound: CC(C)C1=C2N=C(C=C(N2N=C1)NCC3=CC=CC=C3)NCCCCCCN
How it was run: as §1

[17] = compound: CC(C)C[C@@H](C=O)NC(=O)[C@H](CC(C)C)NC(=O)[C@H](CC(C)C)NC(=O)OCc1ccccc1
How it was run: as §1

[18] = compound: CC(C)N(C[C@H]1O[C@@H](n2cnc3c(N)ncnc32)[C@H](O)[C@@H]1O)[C@H]1C[C@@H](CCc2nc3cc(C(C)(C)C)ccc3[nH]2)C1 [pinometostat]
How it was run: as §1

[19] = compound: CC1=C(C(CC(=O)N1)C2=CC=C(C=C2)C(F)(F)F)C(=O)NC3=C(C=C4C(=C3)C=NN4)F
How it was run: as §1

[20] = compound: CC1=C(C2=C(C=C1)C(=O)C3=CC=CC=C3N2CCCN)C
How it was run: as §1

Measured: log2 fold change

SNRPB2 (UniProt P08579)
UniProt P08579, sequence (P08579 whole entry, looked up): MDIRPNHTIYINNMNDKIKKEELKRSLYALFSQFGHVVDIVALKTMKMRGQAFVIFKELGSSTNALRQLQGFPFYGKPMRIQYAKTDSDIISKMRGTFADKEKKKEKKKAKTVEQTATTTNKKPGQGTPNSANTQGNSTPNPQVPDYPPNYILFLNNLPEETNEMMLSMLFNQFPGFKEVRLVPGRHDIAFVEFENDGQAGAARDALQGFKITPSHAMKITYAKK
active: [16] 0.213
inactive: [1] -0.032 | [2] -0.056 | [3] -0.01 | [4] -0.019 | [5] -0.034 | [6] 0.042 | [7] -0.054 | [8] -0.015 | [9] 0.057 | [10] -0.026 | [11] 0.067 | [12] 0.074 | [13] 0.089 | [14] -0.015 | [15] 0.037 | [17] 0.037 | [18] 0 | [19] -0.012 | [20] 0.036

TBC1D24 (UniProt Q9ULP9)
UniProt Q9ULP9, sequence (Q9ULP9 whole entry, looked up): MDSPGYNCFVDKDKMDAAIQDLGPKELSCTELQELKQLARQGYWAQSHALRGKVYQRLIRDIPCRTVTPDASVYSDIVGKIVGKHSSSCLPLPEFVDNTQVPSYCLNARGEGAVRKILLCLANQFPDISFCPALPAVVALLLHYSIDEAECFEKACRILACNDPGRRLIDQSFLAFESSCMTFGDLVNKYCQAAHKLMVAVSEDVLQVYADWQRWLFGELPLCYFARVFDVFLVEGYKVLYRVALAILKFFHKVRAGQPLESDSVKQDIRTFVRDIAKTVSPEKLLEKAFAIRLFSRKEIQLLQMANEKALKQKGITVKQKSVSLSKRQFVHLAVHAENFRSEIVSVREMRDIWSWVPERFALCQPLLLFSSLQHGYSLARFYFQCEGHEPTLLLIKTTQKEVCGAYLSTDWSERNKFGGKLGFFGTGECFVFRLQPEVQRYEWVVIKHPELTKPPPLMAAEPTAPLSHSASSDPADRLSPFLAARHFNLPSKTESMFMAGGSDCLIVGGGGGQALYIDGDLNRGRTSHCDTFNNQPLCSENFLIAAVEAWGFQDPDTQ
inactive: [1] 0.038 | [2] 0.068 | [3] 0.059 | [4] 0.037 | [5] 0.072 | [6] 0 | [7] 0.048 | [8] 0.053 | [9] 0.042 | [10] 0.157 | [11] -0.025 | [12] 0.022 | [14] -0.086 | [15] -0.057 | [16] -0.09 | [17] -0.053 | [18] 0.04 | [19] 0.047 | [20] 0.142
active: [13] -0.415

SRC isoform 2 (UniProt P12931)
UniProt P12931, sequence (P12931 whole entry, looked up): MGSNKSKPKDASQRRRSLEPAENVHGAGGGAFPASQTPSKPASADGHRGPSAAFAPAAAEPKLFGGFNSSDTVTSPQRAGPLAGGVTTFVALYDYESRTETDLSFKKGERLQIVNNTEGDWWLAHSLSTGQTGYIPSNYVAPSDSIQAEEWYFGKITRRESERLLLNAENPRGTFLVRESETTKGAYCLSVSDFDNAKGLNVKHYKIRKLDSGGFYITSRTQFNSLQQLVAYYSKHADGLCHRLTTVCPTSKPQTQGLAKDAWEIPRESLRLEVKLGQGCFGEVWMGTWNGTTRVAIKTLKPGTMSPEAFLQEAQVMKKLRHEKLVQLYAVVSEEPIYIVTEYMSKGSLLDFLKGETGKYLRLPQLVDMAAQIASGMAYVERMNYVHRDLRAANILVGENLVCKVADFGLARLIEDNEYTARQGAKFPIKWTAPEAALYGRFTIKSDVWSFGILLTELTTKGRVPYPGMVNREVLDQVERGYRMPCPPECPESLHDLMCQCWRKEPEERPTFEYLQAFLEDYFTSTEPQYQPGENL
inactive: [1] -0.014 | [2] -0.034 | [3] -0.006 | [4] 0.153 | [5] 0.088 | [6] 0.022 | [7] 0.036 | [8] -0.049 | [9] -0.073 | [10] -0.025 | [11] -0.018 | [13] -0.251 | [14] -0.136 | [15] -0.22 | [16] 0.159 | [17] 0.05 | [18] 0.087 | [19] 0.067 | [20] 0.02

SLC29A3 (UniProt Q9BZD2)
UniProt Q9BZD2, sequence (Q9BZD2 whole entry, looked up): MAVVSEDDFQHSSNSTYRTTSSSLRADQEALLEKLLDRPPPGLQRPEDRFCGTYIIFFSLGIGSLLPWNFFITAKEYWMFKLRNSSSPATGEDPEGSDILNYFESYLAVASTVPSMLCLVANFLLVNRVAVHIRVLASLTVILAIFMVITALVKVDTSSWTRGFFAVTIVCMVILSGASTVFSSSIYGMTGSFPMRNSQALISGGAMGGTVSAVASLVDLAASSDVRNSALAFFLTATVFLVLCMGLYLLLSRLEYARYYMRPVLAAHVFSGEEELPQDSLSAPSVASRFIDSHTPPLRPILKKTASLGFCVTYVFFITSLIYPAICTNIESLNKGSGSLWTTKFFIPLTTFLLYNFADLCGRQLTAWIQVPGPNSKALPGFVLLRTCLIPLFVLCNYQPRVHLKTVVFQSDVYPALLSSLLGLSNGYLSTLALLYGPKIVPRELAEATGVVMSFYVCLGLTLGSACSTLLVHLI
inactive: [1] 0.155 | [2] 0.024 | [3] 0.028 | [4] 0.043 | [5] 0.042 | [6] 0.098 | [7] 0.064 | [8] 0 | [9] 0.074 | [10] 0.052 | [11] 0.01 | [12] 0.064 | [13] 0.04 | [14] -0.025 | [15] 0.088 | [16] -0.283 | [17] 0.011 | [18] 0.02 | [19] -0.046 | [20] -0.148

STXBP2 isoform 3 (UniProt Q15833)
UniProt Q15833, sequence (Q15833 whole entry, looked up): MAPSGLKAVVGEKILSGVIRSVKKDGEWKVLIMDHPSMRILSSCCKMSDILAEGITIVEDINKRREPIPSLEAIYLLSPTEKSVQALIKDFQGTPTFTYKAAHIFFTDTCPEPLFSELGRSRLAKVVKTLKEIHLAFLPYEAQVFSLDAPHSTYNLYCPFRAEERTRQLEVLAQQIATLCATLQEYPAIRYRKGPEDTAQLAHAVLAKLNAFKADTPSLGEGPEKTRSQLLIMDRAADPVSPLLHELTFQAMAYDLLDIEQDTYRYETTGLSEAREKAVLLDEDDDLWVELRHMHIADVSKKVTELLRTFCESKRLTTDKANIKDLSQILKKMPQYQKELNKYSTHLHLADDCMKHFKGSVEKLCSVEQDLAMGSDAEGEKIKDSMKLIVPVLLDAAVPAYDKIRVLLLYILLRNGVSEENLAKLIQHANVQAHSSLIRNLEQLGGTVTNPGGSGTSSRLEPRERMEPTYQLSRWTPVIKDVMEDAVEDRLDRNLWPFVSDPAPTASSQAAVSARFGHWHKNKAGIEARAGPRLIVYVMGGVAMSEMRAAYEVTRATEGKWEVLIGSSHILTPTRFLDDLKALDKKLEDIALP
active: [16] -0.364
inactive: [1] 0.088 | [2] 0.139 | [3] -0.109 | [4] -0.049 | [5] 0.096 | [6] -0.004 | [7] 0.05 | [8] 0.026 | [9] -0.058 | [10] -0.166 | [11] -0.11 | [12] -0.057 | [13] -0.021 | [14] 0.172 | [15] -0.065 | [17] 0.147 | [18] 0.189 | [19] 0.023 | [20] 0.025

TECR (UniProt Q9NZ01)
UniProt Q9NZ01, sequence (Q9NZ01 whole entry, looked up): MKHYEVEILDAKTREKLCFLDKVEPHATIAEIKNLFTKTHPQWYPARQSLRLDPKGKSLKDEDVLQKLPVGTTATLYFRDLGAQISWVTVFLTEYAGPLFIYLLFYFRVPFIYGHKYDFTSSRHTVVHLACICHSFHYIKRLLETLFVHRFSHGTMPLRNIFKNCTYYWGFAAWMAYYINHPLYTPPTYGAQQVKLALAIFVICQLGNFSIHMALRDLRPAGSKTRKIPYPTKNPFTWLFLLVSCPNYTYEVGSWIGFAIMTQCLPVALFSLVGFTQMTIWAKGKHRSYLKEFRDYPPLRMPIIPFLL
inactive: [1] -0.02 | [2] 0.042 | [3] 0.036 | [4] -0.059 | [5] 0.018 | [6] 0.024 | [7] 0.067 | [8] -0.059 | [9] 0.072 | [10] 0.045 | [11] 0.04 | [12] -0.059 | [13] 0 | [14] -0.061 | [15] -0.107 | [17] 0.009 | [18] 0.024 | [19] 0.012 | [20] 0.036
active: [16] -0.458

STK11IP (UniProt Q8N1F8)
UniProt Q8N1F8, sequence (Q8N1F8 whole entry, looked up): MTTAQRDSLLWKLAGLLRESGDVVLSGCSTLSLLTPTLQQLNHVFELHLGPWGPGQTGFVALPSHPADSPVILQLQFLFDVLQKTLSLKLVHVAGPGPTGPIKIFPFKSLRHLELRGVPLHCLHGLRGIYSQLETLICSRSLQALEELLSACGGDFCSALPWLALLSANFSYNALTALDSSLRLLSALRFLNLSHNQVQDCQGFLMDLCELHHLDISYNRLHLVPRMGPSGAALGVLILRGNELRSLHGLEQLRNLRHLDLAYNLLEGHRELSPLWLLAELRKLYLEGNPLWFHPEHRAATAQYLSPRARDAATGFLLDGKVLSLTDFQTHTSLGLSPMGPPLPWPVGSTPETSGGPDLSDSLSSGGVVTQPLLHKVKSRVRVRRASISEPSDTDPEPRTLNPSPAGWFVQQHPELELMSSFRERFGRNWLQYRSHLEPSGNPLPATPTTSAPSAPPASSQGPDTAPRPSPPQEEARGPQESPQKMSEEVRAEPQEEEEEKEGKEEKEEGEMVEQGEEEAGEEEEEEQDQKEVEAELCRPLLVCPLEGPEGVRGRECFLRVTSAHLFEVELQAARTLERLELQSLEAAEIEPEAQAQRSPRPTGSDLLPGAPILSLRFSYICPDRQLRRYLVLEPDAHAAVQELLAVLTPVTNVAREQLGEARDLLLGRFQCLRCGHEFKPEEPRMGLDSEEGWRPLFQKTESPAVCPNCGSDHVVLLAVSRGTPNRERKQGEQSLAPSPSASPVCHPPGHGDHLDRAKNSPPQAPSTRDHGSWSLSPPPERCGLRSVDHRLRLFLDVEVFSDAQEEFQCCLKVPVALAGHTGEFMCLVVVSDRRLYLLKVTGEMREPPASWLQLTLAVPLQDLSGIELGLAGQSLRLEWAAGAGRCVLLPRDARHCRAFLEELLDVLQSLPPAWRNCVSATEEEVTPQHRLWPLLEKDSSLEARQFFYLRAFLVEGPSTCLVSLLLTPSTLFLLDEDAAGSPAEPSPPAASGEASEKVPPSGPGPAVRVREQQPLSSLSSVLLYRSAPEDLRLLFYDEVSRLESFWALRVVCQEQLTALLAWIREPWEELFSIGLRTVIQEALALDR
inactive: [1] 0.025 | [2] 0.152 | [3] -0.079 | [4] -0.243 | [5] 0.094 | [6] 0.006 | [8] -0.062 | [9] 0.042 | [10] -0.01 | [11] -0.248 | [12] 0.027 | [13] -0.02 | [15] -0.131 | [18] 0.168 | [19] 0.1 | [20] -0.183
active: [16] -0.932

ST3GAL2 (UniProt Q16842)
UniProt Q16842, sequence (Q16842 whole entry, looked up): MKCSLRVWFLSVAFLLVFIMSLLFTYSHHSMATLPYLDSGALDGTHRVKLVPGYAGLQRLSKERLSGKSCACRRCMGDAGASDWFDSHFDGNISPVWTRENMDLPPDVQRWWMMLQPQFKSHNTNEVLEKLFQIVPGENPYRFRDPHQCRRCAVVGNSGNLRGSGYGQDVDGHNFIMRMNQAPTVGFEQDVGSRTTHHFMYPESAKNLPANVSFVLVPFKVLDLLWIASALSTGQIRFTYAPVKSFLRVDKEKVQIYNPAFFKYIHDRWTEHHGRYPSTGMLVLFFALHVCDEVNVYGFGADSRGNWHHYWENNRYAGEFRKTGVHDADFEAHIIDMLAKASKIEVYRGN
inactive: [1] 0.032 | [2] 0.07 | [3] -0.069 | [4] 0.009 | [5] -0.085 | [6] -0.052 | [7] -0.057 | [8] 0.045 | [9] -0.024 | [10] 0.108 | [11] -0.183 | [12] -0.105 | [13] -0.115 | [14] -0.009 | [15] 0.119 | [16] -0.12 | [17] 0.066 | [18] -0.031 | [19] -0.037 | [20] 0.046

SREK1 isoform 2 (UniProt Q8WXA9)
UniProt Q8WXA9, sequence (Q8WXA9 whole entry, looked up): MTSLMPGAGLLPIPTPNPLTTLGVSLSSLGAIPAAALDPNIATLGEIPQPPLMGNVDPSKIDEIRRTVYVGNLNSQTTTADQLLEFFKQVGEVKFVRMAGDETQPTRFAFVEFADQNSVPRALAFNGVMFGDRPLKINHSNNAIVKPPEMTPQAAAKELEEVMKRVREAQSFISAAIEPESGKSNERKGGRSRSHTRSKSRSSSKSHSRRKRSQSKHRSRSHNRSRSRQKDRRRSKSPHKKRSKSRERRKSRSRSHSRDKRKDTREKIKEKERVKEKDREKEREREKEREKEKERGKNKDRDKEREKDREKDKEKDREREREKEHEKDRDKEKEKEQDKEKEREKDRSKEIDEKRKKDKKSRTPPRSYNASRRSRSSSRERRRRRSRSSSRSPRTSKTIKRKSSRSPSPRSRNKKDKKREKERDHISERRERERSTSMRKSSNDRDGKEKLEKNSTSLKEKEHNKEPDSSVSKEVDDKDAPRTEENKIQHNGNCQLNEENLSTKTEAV
active: [13] -0.497
inactive: [1] -0.036 | [2] 0.1 | [3] -0.019 | [4] 0.12 | [5] -0.149 | [6] -0.084 | [7] 0.233 | [8] -0.096 | [9] -0.126 | [10] -0.24 | [11] -0.245 | [12] -0.006 | [14] 0.036 | [15] 0.026 | [16] -0.36 | [17] 0.005 | [18] 0.11 | [19] 0.022 | [20] 0.08
